Screening data from PubChem.
FBA Mtb inh – inhibits M. tuberculosis FBA enzyme. P9WQA3. purified M. tuberculosis FBA, fluorescence read-out. inhibition, % at 1 µM. 2.3% of 360,000 active; in the data active = inhibition above about 27%;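 also: 0% = vehicle and 100% = reference inhibitor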
GDH-TPI counter-1 – inhibits GDH-TPI coupling enzymes, artifact for Mtb FBA screen; GDH-TPI coupled enzyme counterscreen, NADH absorbance; 1.2% of 360,000 active; inhibition, % at 4.8 µM; in the data active = inhibition above about 30%;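 also: 0% = DMSO wells and 100% = wells lacking the enzyme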
Mtb UGM inh – blocks M. tuberculosis UGM enzyme; P9WIQ1; purified UGM, fluorescence polarization probe displacement; inhibition, % at 10 µM; 0.06% of 320,000 active; AID 504406; in the data active = inhibition above about 10%, passing the limit was not always enough
Target sequence (P9WIQ1 whole entry, looked up): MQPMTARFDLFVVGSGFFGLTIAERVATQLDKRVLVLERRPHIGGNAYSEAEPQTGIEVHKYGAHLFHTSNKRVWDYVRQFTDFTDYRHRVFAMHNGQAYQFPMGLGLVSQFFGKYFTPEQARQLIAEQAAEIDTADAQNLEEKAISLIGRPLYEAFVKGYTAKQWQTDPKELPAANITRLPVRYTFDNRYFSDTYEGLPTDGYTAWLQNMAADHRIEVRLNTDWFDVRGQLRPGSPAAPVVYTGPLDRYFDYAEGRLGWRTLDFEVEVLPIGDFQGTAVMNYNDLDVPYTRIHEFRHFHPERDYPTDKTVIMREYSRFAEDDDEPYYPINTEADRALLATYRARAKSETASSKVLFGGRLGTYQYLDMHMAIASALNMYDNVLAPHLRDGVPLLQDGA
Mtb bLac sens – beta-lactam sensitization of Mtb H37Rv. M. tuberculosis H37Rv growth with meropenem, percent inhibition. inhibition, % at 25 µM. 0.27% of 330,000 active. AID 434955;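 also: growth measured after seven days incubation then overnight dye step; 0% = bacteria only wells and 100% = bacteria with antibiotic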
Rv3671c inh – inhibitors of M. tuberculosis serine protease Rv3671c; P9WHR9; 0.048% of 320,000 active; inhibition, % at 5.96 µM; in the data active = inhibition above about 38%;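 also: extracellular domain of Rv3671c used as enzyme; 0% = enzyme with DMSO and 100% = no enzyme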
RecA intein inh – blocks M. tuberculosis RecA intein splicing; P9WHJ3; cell-free RecA intein splicing, fluorescence; inhibition, % (concentration not given with the values); 0.75% of 290,000 active; in the data active = inhibition above about 30%;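 also: 0% = vehicle wells and 100% = reference inhibitor control wells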
Mtb FBA confirm – confirmation of M. tuberculosis fructose-bisphosphate aldolase inhibitors | shares compounds with FBA Mtb inh | purified M. tuberculosis FBA, fluorescence read-out | inhibition, % at 1 µM | 78% of 5,600 active | AID 651616; in the data active = inhibition above about 27%;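 also: 0% = vehicle wells and 100% = reference inhibitor wells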
GDH-TPI counter-2 – GDH-TPI inhibition counter-screen for FBA inhibitors; shares compounds with FBA Mtb inh; GDH-TPI coupled enzyme counterscreen, fluorescence; inhibition, % at 1 µM; 81% of 5,600 active; in the data active = inhibition above about 10%
GDH-TPI DR – counter-screen for M. tuberculosis FBA inhibitors: GDH-TPI dose response | IC50, µM | shares compounds with FBA Mtb inh | 79% of 170 active | GDH-TPI coupled enzyme assay, fluorescence, artifact counterscreen
Starred values were filed as active, the others as inactive. The list is not random: actives were taken first. Their share in the collection is about 4%. Unless noted, no rule for the calls is given here.

COc1ccc(C(=O)NCc2nnc(SCC(=O)NCc3ccco3)o2)cc1 was read as FBA Mtb inh 1, GDH-TPI counter-1 7, Mtb UGM inh 4, Mtb bLac sens 8, Rv3671c inh 1 and RecA intein inh 2.
`O=C(Cc1cccc2ccccc12)Nc1ccc(Br)cc1C(=O)O` gave FBA Mtb inh 0, GDH-TPI counter-1 15, Mtb UGM inh 0, Mtb bLac sens 8, Rv3671c inh 0 and RecA intein inh -2.
`COCc1[nH]nc2c1C(c1ccc(F)cc1F)C(C#N)=C(N)O2` (configuration not stated) gave FBA Mtb inh 1, GDH-TPI counter-1 7, Mtb UGM inh 4, Mtb bLac sens 2, Rv3671c inh -3 and RecA intein inh 25.
Screening CCOc1ccccc1CNC(=O)c1ccc2c(c1)N(CC)CCS2 returned FBA Mtb inh 74*, GDH-TPI counter-1 14, Mtb UGM inh 4, Mtb bLac sens -5, Rv3671c inh 4, RecA intein inh -8, Mtb FBA confirm 26 and GDH-TPI counter-2 21*.
CNC(=O)CCc1[nH]c2ccccc2c1Sc1ccccc1 was read as FBA Mtb inh 0, GDH-TPI counter-1 4, Mtb UGM inh -2, Mtb bLac sens -1, Rv3671c inh -1 and RecA intein inh 2.
For COc1ccc2nc(C)cc(C(=O)O)c2c1 the results were FBA Mtb inh 79*, GDH-TPI counter-1 10, Mtb UGM inh -1, Mtb bLac sens -6, Rv3671c inh 5, RecA intein inh 2, Mtb FBA confirm 11, GDH-TPI counter-2 -7 and GDH-TPI DR 2.3*.
O=C(NCC(=O)N1CCN(S(=O)(=O)c2cccc(F)c2)CC1)c1ccc(Br)o1 was read as FBA Mtb inh 1, GDH-TPI counter-1 3, Mtb bLac sens -5, Rv3671c inh 1 and RecA intein inh 1.
For CC(C)n1c(/C=C/c2ccccc2)nc2ccccc21 the results were FBA Mtb inh 67*, GDH-TPI counter-1 34*, Mtb UGM inh -2, Mtb bLac sens 60, Rv3671c inh -13, RecA intein inh 1, Mtb FBA confirm 36* and GDH-TPI counter-2 20*.
`N=c1c(C(=O)NC2CCCCC2)cc2c(=O)n3ccccc3nc2n1Cc1ccccc1` gave FBA Mtb inh 55*, GDH-TPI counter-1 0, Mtb UGM inh inconclusive, Mtb bLac sens 9, Rv3671c inh -5, RecA intein inh inactive, Mtb FBA confirm 167* and GDH-TPI counter-2 134*.
Cc1ccc2[nH]c(=O)c3cc(C(=O)N(C)Cc4ccco4)sc3c2c1 was read as FBA Mtb inh 51*, GDH-TPI counter-1 19, Mtb UGM inh -3, Mtb bLac sens -3, Rv3671c inh -15, RecA intein inh 1, Mtb FBA confirm 187* and GDH-TPI counter-2 135*.
For Oc1ccc2ccccc2c1-c1sc(Nc2ccccc2)n[n+]1-c1ccc(F)cc1 the results were FBA Mtb inh -1, GDH-TPI counter-1 11, Mtb UGM inh 6, Mtb bLac sens -2, Rv3671c inh 2 and RecA intein inh 1.
CCN1C(=O)CSc2ccc(C(=O)NCc3ccco3)cc21 was read as FBA Mtb inh 2, GDH-TPI counter-1 6, Mtb UGM inh 0, Mtb bLac sens -1, Rv3671c inh 1 and RecA intein inh 1.
For O=C(O)COc1ccc2c3c(c(=O)oc2c1)CCC3 the results were FBA Mtb inh 96*, GDH-TPI counter-1 6, Mtb UGM inh 1, Mtb bLac sens -8, Rv3671c inh 5, RecA intein inh -3, Mtb FBA confirm 72* and GDH-TPI counter-2 47*.
For CCOC(=O)c1sc(Nc2ccc(F)cc2)nc1C the results were FBA Mtb inh 5, GDH-TPI counter-1 9, Mtb UGM inh -1, Mtb bLac sens 4, Rv3671c inh 1 and RecA intein inh -2.
Screening O=c1[nH]cnc2nc(-c3ccccc3)c(-c3ccccc3)nc12 returned FBA Mtb inh 50*, GDH-TPI counter-1 10, Mtb UGM inh -2, Mtb bLac sens 4, Rv3671c inh -2, RecA intein inh -2, Mtb FBA confirm 8 and GDH-TPI counter-2 3.
